The record followed here is PubChem BioAssay (EPA / NIEHS).

Where “and” joins values, the source holds several entries; their conditions need not be identical. Equal entries are not always repeated. Results filed as inconclusive are left out. Some structures have more than one record in an assay (separate samples or runs), and their calls can disagree. Calls of active or inactive are those of the source. How the source made its calls, unless noted: active means hit-call score of the fitted dose curve at least 0.9, where 1 is the maximum; inactive means score below 0.9.

One may read the AC50 as the concentration giving half of the maximal activity seen.

The nature of test [1]: CCTE_Shafer_MEA_dev_active_electrodes_number: CCTE's Neural Network Formation Assay for Number of Active Electrodes, Shafer Lab (AID 2284040; active means hit-call score of the fitted dose curve at least 0.9, where 1 is the maximum;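 on AC50: potency for loss of active electrodes versus DMSO so lower counts are hits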). The essentials: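 Rat cortical primary cultures, 1.5 x 10^5 cells/well, PEI-coated MEA, laminin drop. Continuous exposure DIV 0–12; full media/compound change DIV 5, 9. Readout: electrodes with mean firing ≥5 spikes/min; AUC across days; loss vs DMSO.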

Test [2] can be described thus: CCTE_Shafer_MEA_dev_bursting_electrodes_number: CCTE's Neural Network Formation Assay for Number of Bursting Electrodes, Shafer Lab (AID 2284043; active means hit-call score of the fitted dose curve at least 0.9, where 1 is the maximum;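 on AC50: potency is for loss of bursting electrodes relative to DMSO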). The essentials: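 Primary rat cortical neurons plated on 16-electrode MEA wells, exposed from day 0 with compound renewed at DIV 5 and 9. Electrodes bursting ≥1 burst per 2 min counted on days 5, 7, 9 and 12; trapezoidal AUC across days, fitted for loss versus DMSO.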

The nature of test [3]: CCTE_Shafer_MEA_dev_per_burst_interspike_interval: CCTE's Neural Network Formation Assay for Burst Interspike Interval, Shafer Lab (AID 2284044).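 Further: mean spike spacing inside bursts as AUC over recordings on days 5 7 9 12.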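 On AC50: potency for a decrease of within-burst interspike interval below DMSO level.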 The essentials: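 Developmental network-formation MEA in primary rat cortical cultures with exposure spanning days 0–12. Within-burst ISI is averaged per well and integrated across recording days by area under the curve, with DMSO as negative control baseline.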

The nature of test [4]: CCTE_Shafer_MEA_dev_burst_duration_mean: CCTE's Neural Network Formation Assay for Mean Burst Duration, Shafer Lab (AID 2284045). Put shortly:
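Primary rat cortical neurons on 48-well 16-electrode MEA plates, exposed from day 0 with renewal at DIV 5 and 9; spontaneous activity recorded on days 5, 7, 9, 12. Well-mean burst duration across bursting electrodes, collapsed as trapezoidal AUC; DMSO baseline.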

The nature of test [5]: CCTE_Shafer_MEA_dev_interburst_interval_mean: CCTE's Neural Network Formation Assay for Mean Interburst Interval, Shafer Lab (AID 2284046).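 Further: well-mean interburst interval of bursting electrodes as AUC over four recording days; curve fitted for decrease in interburst interval relative to DMSO.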 The essentials:
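Developing rat cortical networks on 48-well MEAs receive compound from the day of plating. Burst intervals from each active electrode are averaged per well, and AUC over the recording days is fitted in the negative direction against DMSO.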

Test [6] can be described thus: CCTE_Shafer_MEA_dev_inter_network_spike_interval_mean: CCTE's Neural Network Formation Assay for Mean Inter-network Spike Interval, Shafer Lab (AID 2284047). The essentials: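 Rat cortical cultures, 1.5 x 10^5 cells/well on 48-well MEA plates; continuous exposure days 0–12, medium and compound refreshed DIV 5, 9. Mean time between consecutive network-spike peaks; AUC across DIV 5/7/9/12; DMSO baseline, negative fitting direction.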

A short description of test [7]: CCTE_Shafer_MEA_dev_network_spike_number: CCTE's Neural Network Formation Assay for Number of Network Spikes, Shafer Lab (AID 2284048).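 On AC50: fit as a loss of signal meaning fewer network spikes than DMSO.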 The essentials: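 Primary rat cortical neurons on PEI/laminin 48-well MEA plates, dosed from plating day 0 for 12 days, renewed at DIV 5 and 9. Network spike counts recorded DIV 5, 7, 9, 12, collapsed as trapezoidal AUC; DMSO baseline.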

Test [8] can be described thus: CCTE_Shafer_MEA_dev_network_spike_peak: CCTE's Neural Network Formation Assay for Mean Number of Electrodes in Network Spike, Shafer Lab (AID 2284049).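 On AC50: fitted for loss of signal meaning fewer electrodes in network spikes than DMSO.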 The essentials:
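Network-spike peak electrode count from recordings on days 5, 7, 9 and 12 was combined as trapezoidal area under the curve. Rat cortical cultures were treated continuously from plating, with compound renewed at each feed (DIV 5, 9); fits versus DMSO.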

Test [9] can be described thus: CCTE_Shafer_MEA_dev_spike_duration_mean: CCTE's Neural Network Formation Assay for Mean Spike Duration, Shafer Lab (AID 2284051).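 Further: mean network spike duration pooled as area under curve over DIV 5 to 12 recordings.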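 On AC50: potency for a decrease in mean network spike duration versus DMSO.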 The essentials:
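Readout is the average length of network spikes, clustered firing across electrodes, summed over DIV 5, 7, 9 and 12 as area under the curve. Neurons from rat cortex developed networks on MEA plates under continuous 12-day exposure.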

The nature of test [10]: CCTE_Shafer_MEA_dev_network_spike_duration_std: CCTE's Neural Network Formation Assay for Standard Deviation of Network Spike Duration, Shafer Lab (AID 2284052).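 Further: hits are decreases in network spike duration SD versus DMSO vehicle.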 Put shortly: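 Read-out is the trapezoidal area-under-the-curve across recordings made on days 5, 7, 9 and 12, fitted in the negative direction against DMSO baseline. Neurons were primary rat cortical cells treated from day 0, with treatment renewed at each feed.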

The nature of test [11]: CCTE_Shafer_MEA_dev_per_network_spike_spike_number_mean: CCTE's Neural Network Formation Assay for Mean Number of Spikes in a Network Spike, Shafer Lab (AID 2284053).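 On AC50: fitted as decrease in spikes per network spike relative to DMSO.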 Put shortly: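 Continuous twelve-day exposure of developing rat cortical networks grown over 16 microelectrodes per well; spontaneous firing is captured at four time points, and the per-network-spike spike number is integrated over development by trapezoidal AUC.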

The nature of test [12]: CCTE_Shafer_MEA_dev_per_network_spike_spike_percent: CCTE's Neural Network Formation Assay for Percent of Spikes in a Network Spike, Shafer Lab (AID 2284054). The essentials:
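Rat primary cortical neurons were grown on 48-well MEA plates (16 electrodes/well), exposed from plating day 0 through day 12, with treatment renewed on DIV 5 and 9. Percent of spikes within 0.05 s network-spike peaks was measured, summarised as AUC across days 5, 7, 9, 12.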

Test [13] can be described thus: CCTE_Shafer_MEA_dev_LDH: CCTE's Lactate Dehydrogenase Assay for Cytotoxicity in the Neural Network Formation Assay, Shafer Lab (AID 2284068; active means hit-call score of the fitted dose curve at least 0.9, where 1 is the maximum;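 further: exposure for twelve days from plating with re-dosing on DIV 5 and 9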). The essentials:
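Cytotoxicity companion to network-formation recordings: rat cortical neurons received compound over 12 days of development, re-dosed at DIV 5 and 9 feeds. Viability was inferred from LDH enzyme activity relative to DMSO.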

Test [14] in a line: UKN5_HCS_SBAD2_cell_viability: Viability Assessment in the University of Konstanz (UKN) Leist Lab Neurite Outgrowth Assay in human iPSC-derived immature Dorsal Root Ganglia Neurons (UKN5) (AID 2284056). Put shortly:
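iPSC-derived immature peripheral neurons (SBAD2) seeded on Matrigel with CHIR99021, SU5402 and DAPT, dosed 1 h later for 24 h. Viability from Hoechst H-33342 and calcein-AM live staining, high-content imaging; bidirectional fit versus DMSO.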

As for `CC(C)(C)c1ccccc1OP(=O)(Oc1ccccc1)Oc1ccccc1`, the AC50 was 24.3 µM (active) in test [1]; 16.4 µM (active) and 26.8 µM (active) in [2]; 22.9 µM (active) in test [8]; 25.7 µM (active) in [9]; 25.4 µM (active) in test [11]; 15 µM (active) in test [12]. Moreover, the half-maximal activity concentration (AC50) in test [13] was 15.5 µM (active) and 26 µM (active). The compound was called inactive in test [1], in test [3], in [4], in [5], in [6] and in [7]. The outcome in test [8], in test [9], in [10], in [11] and in test [12] was inactive.

Take `CCOc1ccc(C(C)(C)COCc2cccc(Oc3ccccc3)c2)cc1`: the AC50 in [1] is 10 µM (active); in test [2], 8.06 µM (active); in test [3] it was 14 µM (active); in test [5] it was 18 µM (active); in test [8], 6.54 µM (active); in [9] it was 4.41 µM (active). Also, the AC50 in test [11] was 10 µM (active); in [12], 10 µM (active); in [13], 15.2 µM (active). Further, the call in test [4], in test [6], in test [7] and in test [10] was inactive.

Regarding `O=C(O)C(F)(F)C(F)(F)C(=O)O`, the compound was classed as inactive in test [1], in test [2], in test [3], in test [4], in test [5] and in test [6]. The outcome in test [7], in [8], in test [9], in [10], in [11] and in test [12] was inactive. The compound was classed as inactive in [13].

For the compound `O=C(O)C(F)(OC(F)(F)C(F)(F)C(F)(F)F)C(F)(F)F` (stereo not drawn), the compound was classed as inactive in test [1], in test [2], in test [3], in test [4], in test [5] and in test [6]. In addition, the compound was classed as inactive in test [7], in test [8], in [9], in [10], in [11] and in test [12]. Besides, the call in [13] was inactive. In addition, the half-maximal activity concentration (AC50) in test [7] was 0.402 µM (active).

For `O=C(O)C(F)(F)OC(F)(F)C(F)(F)OC(F)(F)F`, the compound was called inactive in [1], in test [3], in [4], in [5], in [6] and in test [7]. Moreover, the outcome in test [8], in [9], in test [10], in test [11] and in test [12] was inactive.

Take `CCCCC(CC)COC(=O)c1c(Br)c(Br)c(Br)c(Br)c1C(=O)OCC(CC)CCCC` (stereo not drawn): the result in test [1], in test [2], in test [3], in [4], in test [5] and in [6] was inactive. The result in [7], in [9], in test [10], in [11], in test [12] and in test [13] was inactive. Moreover, the AC50 in [8] was 0.33 µM (active).

With `O=S1(=O)OCC2C(CO1)C1(Cl)C(Cl)=C(Cl)C2(Cl)C1(Cl)Cl` (stereo not drawn), in test [14], the call was inactive.
